From PubChem BioAssay (Tox21) come the findings set out here.

Records with an inconclusive call do not appear. Unmarked numbers belong to inactive results. Calls follow the shape of the dose curve; as a rule, active = well fitted cell-killing curve with a large enough effect in the repeat runs; inconclusive = weak or mixed curves; inactive = flat fitted curve, though single readings scatter.
% is scaled to controls: 0 for no effect and ±100 for the full control effect.

This assay in a line: qHTS assay to identify small molecule antagonists of the estrogen receptor beta (ER-beta) signaling pathway - cell viability counter screen (AID 1259382). Also: nearly all actives have a fitted effect of over 55% in size. To be noted: ER-beta-UAS-bla HEK293T viability, CellTiter-Glo luminescence, 16 h; series mostly up to 92.4 µM; activity change, negative = cytotoxicity: at the top concentration. An outline of the steps: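 Agonist-stimulated (1nM E2) ER-beta-UAS-bla HEK293T cells are incubated with library compounds for 16 hr at 37C. Cell viability is then assessed in the reporter-assay wells by adding CellTiter-Glo and reading luminescence after 30 min.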
In general terms: qHTS replaces the single test concentration by a dilution series.
For the compound `Nc1ccc2cc(S(=O)(=O)O)cc(O)c2c1`, the “activity change, negative = cytotoxicity” value was 0.706%.

For the compound `Cc1cc(NC(=O)C2=C(O)c3ccccc3S(=O)(=O)N2C)no1`, the “activity change, negative = cytotoxicity” value is 0.0616% [at 42.5 µM].

On to `CCOC(=O)c1ccc(OC(=O)CCCCCN=C(N)N)cc1`, for which the “activity change, negative = cytotoxicity” value was 7.81% [at 42.5 µM].

Take `C[Si](C)(C)C`: the “activity change, negative = cytotoxicity” value is 2.9%.

For the compound `C=Cc1ccccn1`, the “activity change, negative = cytotoxicity” value is -4.2%.

As to `CCc1ccc(C=O)cc1`, the “activity change, negative = cytotoxicity” value is 5.01%.

Regarding `C=C(C)C(=O)OCCNC(C)(C)C`, the “activity change, negative = cytotoxicity” value is -9.4%.

As to `CCC(C)(CCC(C)C)C(=O)O` (stereo not given), the “activity change, negative = cytotoxicity” value was -3.64%.

In the case of `CC(=O)c1sc(C)nc1C`, the “activity change, negative = cytotoxicity” value is 1.25%.

Regarding `CCCCOCCOC(=O)COc1nc(Cl)c(Cl)cc1Cl`, the “activity change, negative = cytotoxicity” value was -1.06%.

As to `C[C@@H]1O[C@@H](O[C@@H]2[C@@H](O)[C@H](OCCc3ccc(O)c(O)c3)O[C@H](CO[C@@H]3O[C@H](CO)[C@@H](O)[C@H](O)[C@H]3O)[C@H]2OC(=O)/C=C/c2ccc(O)c(O)c2)[C@H](O)[C@H](O)[C@H]1O`, the “activity change, negative = cytotoxicity” value was 2.35%.

Regarding `Cc1ccccc1N=O`, the “activity change, negative = cytotoxicity” value is -1.55%.

For the compound `Brc1ccc(-c2ccccc2)cc1`, the “activity change, negative = cytotoxicity” value is -7.23%.

For the compound `COc1ccc2nc(SCc3ncc(C)c(OC)c3C)[nH]c2c1`, the “activity change, negative = cytotoxicity” value was -18.8% [at 42.5 µM].

For `CC1COc2ccccc2N1` (stereo not given), the “activity change, negative = cytotoxicity” value was 3.9%.

Turning to `C[Si](C)=O`, the activity change, negative = cytotoxicity was 0.879% [at 8.39 µM].

For `COc1ccc(Br)c(C)c1`, the “activity change, negative = cytotoxicity” value is -1.89%.

Turning to `CC(=O)c1ccc2c(c1)Cc1ccccc1-2`, the “activity change, negative = cytotoxicity” value is -10.9%.

Regarding `COc1ccc2c(c1)C(=O)N(CCc1ccc(S(=O)(=O)NC(=O)NC3CCCCC3)cc1)C(=O)C2(C)C`, the “activity change, negative = cytotoxicity” value is -20.5% [at 42.5 µM].

`O=C(OCC1(COC(=O)c2cccnc2)CCCC(COC(=O)c2cccnc2)(COC(=O)c2cccnc2)C1O)c1cccnc1`: the “activity change, negative = cytotoxicity” value is 7.4% [at 42.5 µM].

Turning to `N[C@@H](CCC(=O)N[C@@H](CS)C(=O)NCC(=O)O)C(=O)O`, the activity change, negative = cytotoxicity was 1.29% [at 19 µM].

For `CC(=O)Nc1cccc(C)c1`, the “activity change, negative = cytotoxicity” value is -5.91%.

For `FC(F)(F)c1ccccc1-n1ccnc1`, the “activity change, negative = cytotoxicity” value was 6.16% [at 42.5 µM].

In the case of `COC(=O)C1CC(=O)C(C(=O)OC)CC1=O` (stereo not given), the activity change, negative = cytotoxicity is 5.88% [at 8.39 µM].

Take `CCCCNc1ccc(C(=O)OCCN(C)C)cc1`: the “activity change, negative = cytotoxicity” value was -3.39% [at 42.5 µM].

With `O=C(O)Cc1cn(-c2ccccc2)nc1-c1ccc(Cl)cc1`, the “activity change, negative = cytotoxicity” value is -16% [at 42.5 µM].

Turning to `ClCCCl`, the “activity change, negative = cytotoxicity” value is 2.39%.

As for `CC1=CCC(C(C)C)=CC1`, the “activity change, negative = cytotoxicity” value was 1.51%.

For `O=C(OCC(O)CO)c1ccccc1Nc1ccnc2c(C(F)(F)F)cccc12` (stereo not given), the “activity change, negative = cytotoxicity” value is 5.01% [at 42.5 µM].

Turning to `C=C(C)C(=O)OCc1ccccc1`, the “activity change, negative = cytotoxicity” value is -10.8%.

In the case of `CC(C)CC(C)CC(C)CC(C)COC(=O)c1ccccc1C(=O)OCC(C)CC(C)CC(C)CC(C)C` (stereo not given), the “activity change, negative = cytotoxicity” value is 5.19%.

With `CC(C)(C)c1cc(CCC(=O)NN)cc(C(C)(C)C)c1O`, the “activity change, negative = cytotoxicity” value is -10.6%.

On to `COc1ccc2c(c1OC)C(=O)O[C@@H]2[C@H]1c2c(cc3c(c2OC)OCO3)CCN1C`, for which the “activity change, negative = cytotoxicity” value was -0.215% [at 42.5 µM].

For the compound `CN=C(NC#N)Nc1ccc(C2=NNC(=O)CC2C)cc1` (stereo not given), the “activity change, negative = cytotoxicity” value is 2.69% [at 42.5 µM].

In the case of `O=C1c2cccc3c2[C@H](CCC3)CN1[C@@H]1CN2CCC1CC2`, the “activity change, negative = cytotoxicity” value is -21.2% [at 42.5 µM].
